# Compounds with a hit are over-represented: about 0.99% of the library has one in this group of screens.
# TRPV1 potentiator: potentiators of human vanilloid receptor 1 (TRPV1) | Q8NER1 | TRPV1-expressing cells, Fluo-8 calcium influx, capsaicin EC20 potentiation | potentiation, % at 8.33 µM | hit rate 0.02% among 320,000; in the data active = potentiation above about 80%; inconclusive = between about 30% and that limit; note: 0% is about no effect
#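 TRPV1-expressing cells were cultured overnight at 35.5C and loaded with Fluo-8 calcium dye for 40 to 90 min at room temperature. After a 10 s baseline, compound was added and calcium influx was read kinetically for 3 min (ex 480/em 520 nm).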
# TRPML1 agonist: activates the human TRPML1 channel. TRPML1-expressing cells, Ca2+ dye fluorescence, FDSS. hit rate 0.12% among 410,000. Q9GZU1. activation, % (no concentration beside the values); in the data active = activation above about 50%; inconclusive = mostly about 30% to 49%; note: 0% is about no effect
# Target sequence (Q9GZU1 whole entry, looked up): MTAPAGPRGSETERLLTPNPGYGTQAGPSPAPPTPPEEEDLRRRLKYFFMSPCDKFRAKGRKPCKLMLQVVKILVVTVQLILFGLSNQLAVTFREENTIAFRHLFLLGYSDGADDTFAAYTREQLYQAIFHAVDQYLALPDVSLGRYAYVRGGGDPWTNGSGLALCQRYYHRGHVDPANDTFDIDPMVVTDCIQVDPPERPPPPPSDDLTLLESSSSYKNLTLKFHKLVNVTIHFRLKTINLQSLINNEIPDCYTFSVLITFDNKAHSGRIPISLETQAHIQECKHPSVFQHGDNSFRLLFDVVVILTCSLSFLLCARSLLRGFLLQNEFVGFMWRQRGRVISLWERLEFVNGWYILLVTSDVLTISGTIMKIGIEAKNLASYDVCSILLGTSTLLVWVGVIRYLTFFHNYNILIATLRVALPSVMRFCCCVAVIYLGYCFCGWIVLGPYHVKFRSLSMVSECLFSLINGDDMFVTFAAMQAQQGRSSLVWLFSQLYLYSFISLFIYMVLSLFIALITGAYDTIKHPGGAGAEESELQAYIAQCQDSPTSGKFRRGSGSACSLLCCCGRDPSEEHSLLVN
#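 Calcium fluorescence on an FDSS kinetic reader gave the read-out. Tet-induced TRPML1-DL cells were plated overnight, dye-loaded (Ca8 with quencher, 45-90 min, room temperature, dark), then read 110 s after compound addition, and again 110 s after 4uM final 54-4 (EC80).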
# TRHR enhancer: allosterically enhances the human TRH receptor | P34981 | TRHR cells, fluo-8 calcium fluorescence, EC20 TRH enhancement | enhancement, % at 2 µM | hit rate 0.66% among 360,000 | AID 493056; in the data active = enhancement above about 30%; note: 0% is about no effect
#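 Enhancer read-out: after compound pinning and an initial kinetic agonist-mode read, an EC20 of TRH (10 nM final) was injected and fluo-8 calcium signal (Ex 480/Em 530) followed at 1 s/cycle for 100 cycles in TRHR-expressing cells.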
# TRHR agonist: activates the human TRH receptor | TRHR cells, calcium flux fluo-8, FDSS agonist mode | AID 493084 | hit rate 0.18% among 360,000 | P34981 | activation, % at 2 µM; in the data active = activation above about 30%; note: 0% is about no effect
#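 Read-out: compound-evoked intracellular calcium rise in TRHR cells, fluo-8 dye, kinetic FDSS fluorescence at 1 s/cycle following a 10-cycle baseline. Cells cultured overnight before dye loading (30 min–1.5 h, RT).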
# TRPML1 blocker: inhibitors of human TRPML1 channel; Q9GZU1; TRPML1-inducible cells, Ca2+ dye fluorescence, FDSS; stronger effect = lower value; inhibition of EC80 agonist-evoked calcium signal; activity change, negative = inhibition, % (no concentration beside the values); hit rate 0.02% among 390,000; AID 624415; in the data active = activity change below about -50%; inconclusive = between about -30% and that limit;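 note: stimulus is agonist 54-4 at its EC80 concentration; % is set by controls: 0 for no effect and ±100 for the full control effect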
#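 Tet-induced TRPML1-DL cells loaded with Ca8 no-wash calcium dye were read kinetically on FDSS. Compound addition was followed by EC80 agonist 54-4 (4 uM final); inhibition was read over 110 s.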
# TRPV1 ag: agonists of human vanilloid receptor 1 (TRPV1); activation, % at 8.33 µM; Q8NER1; hit rate 0.19% among 320,000; TRPV1-expressing cells, Fluo-8 calcium influx, agonist mode; AID 540275; in the data active = activation above about 80%; inconclusive = between about 30% and that limit; note: 0% is about no effect
#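 TRPV1-expressing cells were cultured overnight at 35.5C and loaded with Fluo-8 calcium dye for 40 to 90 min at room temperature. After a 10 s baseline, compound was added and calcium influx was read kinetically for 3 min (ex 480/em 520 nm).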
# Active calls of the source: *; ? = inconclusive; nt = no result given; ! = a repeat was not active.
SMILES,TRPV1 potentiator,TRPML1 agonist,TRHR enhancer,TRHR agonist,TRPML1 blocker,TRPV1 ag
C=CCOc1c(Br)cc(CNc2ccc(NC(=O)CCC)cc2)cc1OCC,4,2,-2,0,6,-3
CCOC(=O)c1[nH]c(C)c(C(=O)NCc2ccc(C)cc2)c1C,7,0,7,0,6,19
CCN(CC)c1ccc(/C=C(/C#N)c2nc3ccc(C)cc3[nH]2)c(OC(C)C)c1,-7,0,16,83*,-16,85*
CC1CC1C(=O)OCc1cc(=O)n2cc(Br)ccc2n1 (stereo not given),-35,0,34*,0,1,5
CCOC(=O)C(NC(C)=O)C(=O)Nc1ccc(C(C)C)cc1 (stereo not given),-5,3,39*,0,12,0
O=C(C1CCN(S(=O)(=O)c2ccccc2)CC1)N1CCc2ccccc21,-1,0,60*,247*,12,?
O=c1[nH]c2ccccc2nc1/C=C(\O)c1cccs1,-17,79*,6,115*,-17,?
COc1cccc(NC(=O)Nc2ccc(C(C)(C)C)cc2)c1,-3,-1,2,1,4,82*
O=C(Cc1ccccc1)N1CCN=C1SCc1cccc([N+](=O)[O-])c1,7,0,31*,0,-8,4
CCCS(=O)(=O)c1c(S(=O)(=O)CCC)c2cc(C(C)(C)C)ccn2c1C(=O)c1ccccc1,nt,1,-7,-1,23,nt
C[N+](C)(C)CCCCCCC(=O)/C=N/O,-15,-1,-4,0,8,-7
COC(=O)c1ccc(Cn2ncc3c4sc(C)cc4n(C)c3c2=O)cc1,nt,nt,-5,-1,nt,nt
CC(=O)c1cccc(NC(=O)NC2CCCc3ccccc32)c1 (stereo not given),4,1,-7,1,-3,83*
CN(C)c1ccc(/C=C/c2ccnc3c(O)ccc(O)c23)cc1,nt,0,nt,nt,nt,nt
O=S(=O)(c1ccc2c(c1)OCCO2)N1CCN(S(=O)(=O)c2ccc(F)c(F)c2F)CC1,nt,nt,1,-1,nt,nt
COc1ccc(-c2cc3nc(C)cc(N)n3n2)cc1,6,2,30*,0,-12,3
CC(C)(C)n1ncc2c(=O)n(Cc3ccc(Cl)cc3F)cnc21,nt,2,nt,nt,1,nt
COc1cccc(/C=C/C(=O)OCC(=O)Nc2cccc(S(=O)(=O)N3CCCCC3)c2)c1OC,19,0,34*,0,-9,3
CCCn1c2ccccc2c2cnn(CC(=O)NCCc3ccccc3)c(=O)c21,nt,0,-2,-1,9,nt
Cc1cc(C)cc(NC(=O)CN2C(=O)c3ccccc3Sc3ccc(C(=O)N4CCCC4)cc32)c1,nt,3,33*,0,24,nt
COc1ccc(NC(=O)Nc2cccc(C)n2)c(OC)c1,-14,4,33*!,-1,0,-1
NC1=NC(=O)/C(=C/c2ccc(OCC(=O)O)cc2)S1,-10,nt,-3,0,nt,1
Cc1nnc(SCC(=O)N(C)c2c(N)n(Cc3ccccc3)c(=O)[nH]c2=O)n1Cc1ccccc1,?,0,1,1,7,-2
CCC(C)c1ccc(NC(=O)N2CCOCC2)cc1 (stereo not given),-24,0,3,0,-17,93*
Cc1ccc(C)c(NC(=O)CSc2cccc3cccnc23)c1,?,0,-9,0,32,-3
SMILES,TRPV1 potentiator,TRPML1 agonist,TRHR enhancer,TRHR agonist,TRPML1 blocker,TRPV1 ag
CN(C)c1ccc(/C=C2\C(=O)/C(=C\c3ccc(N(C)C)cc3)c3ccccc32)cc1,nt,1,nt,nt,nt,nt
N#Cc1ccccc1NC(=S)NC(=O)C1CCC1,-7,0,0,0,2,2
Cc1ccc(NC(=O)c2cc3c(s2)CCCC3)cc1,-12,1,1,-1,0,84*
CCCCCCCCN1[C@@H](CC(C)=O)c2ccc(/C=C/C(C)=O)cc2S1(=O)=O,nt,0,nt,nt,nt,nt
O=[N+]([O-])c1ccc(/C=C2\C=Cc3ccccc32)cc1,nt,-1,nt,nt,nt,nt
O=C(C[n+]1ccccc1Cl)c1ccc2ccccc2c1,nt,-1,nt,nt,nt,nt
Brc1cc(Br)c[n+](CCc2ccccc2)c1,nt,0,nt,nt,nt,nt
COc1cc2nc(CCc3nc4cc(OC)c(OC)cc4[nH]3)[nH]c2cc1OC,nt,0,nt,nt,nt,nt
CCc1ccccc1OCc1nc2ccc(S(=O)(=O)N3CCOCC3)cc2[nH]1,-20,1,33*,-1,9,?
CC(C)(C)c1ccc(C(=O)C[n+]2ccc(Cl)c3ccc(Cl)cc32)cc1,nt,-1,nt,nt,nt,nt
CCOc1ccccc1CNC(=O)C1CCCN(c2ncnc3c2nc2n3CCCCC2)C1 (stereo not given),-10,1,0,0,2,23
Cc1ccccc1NC(C)C(=O)N/N=C/c1ccccc1OCc1cccc(Br)c1 (stereo not given),2,2,-3,1,6,7
NCCC(=O)N1c2ccccc2Sc2ccc(Cl)cc21,-18,?,-33,50*,-11,23
Cc1ccc(-c2cnc(SCCNC(=O)c3ccco3)[nH]2)cc1,-9,0,31*,0,10,14
CC(C)(C)c1ccc(NC(=S)NCc2cccnc2)cc1,-31,2,4,1,-13,86*
CCCCn1nnnc1C(c1ccccc1)N1CCN(Cc2c(F)cccc2Cl)CC1 (stereo not given),nt,57*,nt,nt,nt,nt
Cn1c(/C(C#N)=C/c2ccc(O)cc2)nc2ccccc21,-23,nt,4,1,nt,?
Cc1nn(-c2ccccn2)c2c1-c1nc(N)sc1CC2,nt,-1,nt,nt,nt,nt
COc1cc(Cl)c(C)cc1NC(=O)c1cnc(N2CCCCC2)c2ccccc12,nt,69*,0,0,-15,nt
CN(CC(=O)O)c1ccc(C=O)cc1,nt,0,nt,nt,nt,nt
CS(=O)(=O)N1CCc2cc(C(=O)Nc3ccc(Cl)cc3)ccc21,-9,0,-5,-1,-17,84*
COc1ccc(C(=O)C[n+]2ccccc2Cl)cc1,nt,-1,nt,nt,nt,nt
O=S(=O)(c1ccc2c(c1)CCCC2)N1CCN(c2nc(-c3ccccc3)nc3ccccc23)CC1,nt,0,nt,nt,nt,nt
Cc1cccc(OCCCCn2c(C3CC(=O)N(c4ccccc4Cl)C3)nc3ccccc32)c1 (stereo not given),nt,-1,33*,1,3,nt
Cc1ccccc1NC(=O)c1ccc(-c2ccc(Cl)cc2Cl)o1,3,3,-4,0,-51*,15
O=C(N/N=C/c1cccs1)c1c[nH]c2ccccc12,-3,-1,4,-1,-12,-1
CN1CCN(S(=O)(=O)c2ccc(N(C)Cc3ccc(OC(F)F)cc3)c([N+](=O)[O-])c2)CC1,2,53*,-5,1,-9,7

# Bioassay records as filed in PubChem BioAssay.
